# From PubChem BioAssay
# Hits are enriched below; roughly 14% of the tested compounds scored in any of these assays.
# HCMV inh = qHTS Assay for inhibitors of the human cytomegalovirus (HCMV); activity change, negative = inhibition, % at 57.5 µM; AID 1259415, 2018; 410,000 compounds, 4.5% hits; HFF cells, HCMV-luciferase reporter, 72 h; hits give low values; in the data active = activity change below about -60%; inconclusive = no clear call, values can overlap the other calls; inactive = above about -39%
#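 Human foreskin fibroblasts infected with luciferase-reporter HCMV at MOI 1 PFU/cell, compounds at two doses. Luciferase measured 72 h post infection; normalized to buffer-only basal and Salinomycin (10uM) controls.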
# MARV entry inh = qHTS for inhibitors of binding or entry into cells for Marburg Virus. AID 540276, 2011. Marburg virus pseudotyped entry inhibition, cell reporter. 300,000 compounds, 1.8% hits. Potency, µM (highest dose often 37.8 µM), usual class: inhibitors; calls by dose curve; tested in HEK293 cells
# Pf growth 96h = Primary qHTS for delayed death inhibitors of the malarial parasite plastid, 96 hour incubation; P. falciparum luciferase reporter growth, 96 h; Potency, µM (doses to about 28.7 µM), actives largely listed as inhibitors; 320,000 compounds, 6.9% hits; AID 504834, 2011
#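 P. falciparum expressing integrated firefly luciferase, in erythrocytes at 2% hematocrit, 0.05% parasitemia, incubated with compounds 96 h at 37 C, 5% CO2. Growth inhibition read as loss of luminescence; two-generation exposure targets delayed-death apicoplast inhibitors.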
# Pf growth 48h = Primary qHTS for delayed death inhibitors of the malarial parasite plastid, 48 hour incubation | 310,000 compounds, 5.9% hits | AID 504832, 2011 | P. falciparum luciferase growth in erythrocytes, 48 h | Potency, µM (series often up to 28.7 µM), most hits filed as inhibitors
#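 Growth was read as firefly luciferase luminescence after a 48 h, 37 C, 5% CO2 exposure of compounds to reporter-bearing P. falciparum cultures (0.1% parasitemia, 2% hematocrit final) in Albumax-supplemented RPMI 1640.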
# HCV inh = qHTS Assay for Inhibitors of Hepatitis C Virus (HCV). Huh7.5.1 HCVcc-Cre infection, luciferase reporter, 44 h. Potency, µM (titrated, usually from 41.8 µM), hits mostly inhibitors. 340,000 compounds, 3.4% hits
#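 Seed cells (1,000/well) for 4 h; treat with compound and infect with HCVcc-Cre, moi about 0.5. Incubate 44 h, then detect luciferase activity.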
# LASV entry inh = qHTS for Inhibitors of binding or entry into cells for Lassa Virus | Potency, µM (top dose mostly 37.9 µM), actives largely listed as inhibitors | AID 540256, 2011 | 300,000 compounds, 1.2% hits | Lassa virus pseudotype entry inhibition, cell reporter; calls by dose curve; tested in HEK293 cells; note: nearly all actives have a fitted effect of over 50% in size
# Hits are given with their value; – = inactive; ? = inconclusive; · = no result shown; ! = not active in a repeat; [ ] = dose if it differs, or a comment. Unless noted, calls come from the whole dose curve; as a rule, active = well fitted inhibition curve with a large enough effect; inconclusive = small, poorly fitted or top-dose-only effect, or another doubt; inactive = no such curve, though single readings can be large or run the other way.
SMILES,HCMV inh,MARV entry inh,Pf growth 96h,Pf growth 48h,HCV inh,LASV entry inh
O=C(NC(=S)NNC(=O)c1cnccn1)c1ccc(F)cc1,–,·,–,15µM,14µM,·
Cc1cccc(C)c1NC(=O)CCCSc1nnc(-c2ccc(F)cc2)n1-c1ccccc1,-69,?,12µM,–,?,?
NS(=O)(=O)c1ccc(CCNc2nn3c(-c4ccc(F)c(Cl)c4)cnc3s2)cc1,-75,·,·,·,·,·
O=C(CCN1C(=O)C2CCCCC2C1=O)Nc1nc2ccc(F)cc2s1 (centres undefined),–,?,–,–,–,11µM
O=S(=O)(c1ccc(Br)cc1)c1nnn2c1nc(NCc1ccc3c(c1)OCO3)c1sccc12,–,·,·,·,·,–
CC(C)(C)OC(=O)N1CCC(c2c(C(=O)NC3CCN(Cc4ccccc4)CC3)cnn2-c2ccc(F)cc2F)CC1,–,·,·,·,·,–
CCOC(=O)C1=C(CN2CCN(c3ccc(C)cc3C)CC2)NC(=O)NC1c1ccc(OC)cc1 (centres undefined),-82,·,·,·,·,?
CCCCN(C)c1nc(-c2ccco2)c2c(c1C#N)CC(C)(C)OC2,–,–,2.9µM,·,–,·
C(=N\Nc1nc(-c2ccccc2)cs1)/c1cccnc1,–,?,?,?,?,?
COc1ccc(NC2=NC3(CCCCC3)N=C(N)N2)cc1,–,–,?,0.928µM,–,–
O=C(CCNC(=O)c1ccccc1)Nc1ccc(S(=O)(=O)Nc2ncccn2)cc1,–,–,·,·,–,–
CCOc1ccc(CCNC(=O)Cn2c(=O)oc3ccccc32)cc1OCC,–,–,·,8.3µM,–,–
Cc1ccc(CNc2ccc(-c3nc(-c4ccco4)no3)cc2[N+](=O)[O-])cc1,–,–,·,·,·,–
COc1ccc(NC(=O)Cn2cc(S(=O)(=O)c3ccccc3)c(=O)c3cc(C)ccc32)cc1Cl,–,–,·,·,·,–
O=C(Nc1ccc(NS(=O)(=O)c2ccccc2)cc1)c1ccc(Cl)cc1,–,–,–,–,–,?
CCCc1cc(C(=O)Nc2cccnc2Cl)no1,–,?,12µM,·,–,–
N#Cc1c(NC(=O)CCn2cnc3ccccc3c2=O)oc(-c2ccccc2)c1-c1ccccc1,–,?,–,?,10µM!,?
CN=C1S/C(=C\c2cc(C)n(-c3ccccc3F)c2C)C(=O)N1C,-66,?,–,–,?,?
Cc1ccc(-c2nnc(Nc3ccc4c(c3)OCO4)c3ccccc23)cc1S(=O)(=O)NC(C)C,-92.3,?,?,2.94µM,?,?
CCOC(=O)c1c(C)nc2c(c(SC)nn2-c2ccccc2)c1N,–,?,?,?,10µM,–
C/C(=N/NC(=O)CSc1nc2ccccc2s1)c1ccncc1,–,?,–,–,–,–
Cc1cc(C)cc(Oc2coc3cc(OCC(=O)NC4CCCCC4)ccc3c2=O)c1,–,?,·,·,·,–
Cc1ccc2c(c1)N(C(=O)CCC(=O)NCc1cccc(F)c1)CC(C)O2 (centres undefined),–,–,·,·,·,–
CC(C)(C)n1nnnc1C(c1ccc(F)cc1)N(Cc1ccc(F)cc1)Cc1ccco1 (centres undefined),?,?,–,?,?,?
COc1ccc(C2/C(=C(/O)c3ccccc3)C(=O)C(=O)N2CCO)cc1 (centres undefined),–,–,–,–,–,–
SMILES,HCMV inh,MARV entry inh,Pf growth 96h,Pf growth 48h,HCV inh,LASV entry inh
CC[C@]1(C(=O)OC)[C@H]2C(=O)N(Cc3ccccc3)C(=O)[C@H]2[C@H]2CN=C(SCC3CC3)N21,–,·,·,·,?,·
Cc1ccc(C(=O)Nc2ccc(C(=O)OCc3cc(=O)n4nc(C5CC5)sc4n3)cc2)cc1,–,·,·,·,·,?
Cc1cc(C)cc(Nc2cc(C(=O)NCc3ccccc3)c3ccccc3n2)c1,–,?,·,·,·,–
COc1ccc(-c2cc(NC=O)c3ncc(-c4cccc(C(=O)NCCN(C)C)c4)n3c2)cn1,-63,·,·,·,·,·
O=C(COCC(=O)Nc1cccc(C(F)(F)F)c1)Nc1cccc(C(F)(F)F)c1,?,?,?,·,?,–
CC1=C(C(=O)OCc2ccc(C)cc2)C(c2ccccc2F)CC(=O)N1 (centres undefined),–,?,·,·,·,?
Cc1ccc(CNCc2cc(Cl)ccc2O)cc1,–,·,7.4µM,2.9µM,–,·
CN(C)CCNC(=O)c1cccc(-c2cnc3c(NC=O)cc(-c4ccc(C(=O)N5CCOCC5)cc4)cn23)c1,-64,·,·,·,·,·
O=C(c1ccccc1NS(=O)(=O)c1ccc([N+](=O)[O-])cc1[N+](=O)[O-])N1O[C@@H]2C=C[C@H]1C2,–,·,·,·,–,·
C[C@H](CO)N1C[C@H](C)[C@H](CN(C)S(=O)(=O)c2ccc(F)cc2)Oc2ncc(Br)cc2C1=O,–,·,·,·,·,·
O=C(O)c1ccccc1C(=O)Nc1ccc(-c2csc(-c3ccccc3)n2)cc1,–,?,–,–,?,–
NC(=O)Cc1ccc(OCc2nn[nH]n2)cc1,–,·,·,·,·,·
Cc1ccc(C2CC(c3cccs3)=NN2C(=O)CCl)cc1 (centres undefined),-101,?,1.9µM,13µM,2.8µM,?
Cc1ccc(NC(=O)CN2C(=O)c3ccccc3C2=O)c(C)c1,–,–,?,–,–,–
CCCN1C(=O)/C(=C/c2ccc(C)o2)SC1=Nc1ccc(OC)cc1,–,?,?,?,–,?
O=C(N/N=C1\CC2CC=CC12)c1ccc(COc2ccccc2)cc1 (centres undefined),–,–,?,–,?,–
CN(Cc1ccccc1)C(=O)C1CCN(S(=O)(=O)c2cccc3nonc23)CC1,–,–,13µM,–,–,?
COc1cc(C)c(CN2CCC(Cc3ccccc3)CC2)cc1C,?,·,?,?,12.6µM,·
CCCCNC(=O)c1nc2ccccc2nc1-c1cccc(OC(F)(F)F)c1,–,·,·,·,·,·
O=C(/C=C/c1ccccc1Cl)c1ccccc(=O)c1O,?,?,3.7µM,5.2µM,?,?
CC(=O)Oc1cc2c(C(=O)NCCCN3CCOCC3)c(C)oc2c2ccccc12,–,?,–,?,11.2µM,–
COC(=O)[C@@]1(Cc2ccc(OC)cc2)[C@H]2c3cc(C(=O)N(C)C)[nH]c3C[C@H]2CN1C(=O)c1ccccc1,–,–,?,4.7µM,–,–
CC(C)(C)OC(=O)N/N=C\c1ccc(OC(=O)c2cccs2)cc1,–,?,12µM,–,–,–
COc1ccc(CCNC2CC(C)N(C)CC2C)cc1OC (centres undefined),–,?,?,–,?,?
CCC(C)CN1C(=O)NC(c2ccccc2)C(C(=O)OC)=C1C (centres undefined),·,–,·,·,·,?
